Experimental data reported in ChEMBL document CHEMBL3433997, “St. Jude Leishmania screening dataset” (2016).

Molecular target: Solute carrier family 2, facilitated glucose transporter member 1 (Homo sapiens) (UniProt P11166)
Experiment: ST_JUDE_LEISH: Cytotoxicity at 2uM final concentration against transgenic Leishmania Mexicana promastigotes LmGLUT1 that are glucose transport deficient and complemented with the human glucose transporter GLUT1. Activity is measured by DNA content using SYBR green in vitro
Format: functional

Sequence of Solute carrier family 2, facilitated glucose transporter member 1 (Homo sapiens) (P11166 whole entry): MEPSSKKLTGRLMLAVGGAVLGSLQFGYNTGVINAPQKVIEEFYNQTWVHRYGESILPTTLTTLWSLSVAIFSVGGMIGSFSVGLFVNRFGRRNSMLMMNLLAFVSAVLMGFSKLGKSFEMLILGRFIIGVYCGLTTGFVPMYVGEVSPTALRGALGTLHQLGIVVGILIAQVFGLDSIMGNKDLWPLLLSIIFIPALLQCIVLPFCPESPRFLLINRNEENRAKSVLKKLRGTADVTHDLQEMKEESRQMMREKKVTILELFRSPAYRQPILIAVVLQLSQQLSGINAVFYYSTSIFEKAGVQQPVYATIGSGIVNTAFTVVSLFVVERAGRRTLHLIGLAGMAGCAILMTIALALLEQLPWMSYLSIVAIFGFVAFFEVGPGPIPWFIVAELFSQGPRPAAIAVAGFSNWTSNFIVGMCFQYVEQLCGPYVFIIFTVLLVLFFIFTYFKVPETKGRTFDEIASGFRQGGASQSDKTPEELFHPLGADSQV

SMILES | inhibition [%]
N#Cc1ccc(N2C[C@@H](OCc3ccccc3)C[C@H]2C(=O)NCCC(c2ccccc2)c2ccccc2)c2ccccc12 | 5.42
O=C(Nc1ccc(SC(F)(F)F)cc1)Nc1ccnc2ccccc12 | -1.32
CN(C)CCCOc1ccc(CN2CC[C@H](NC(=O)c3ccc(Cl)c(Cl)c3)C2)cc1Cl | 13.3
OC[C@H](Nc1nc(C(Oc2ccccc2)c2ccccc2)nc2[nH]ncc12)c1ccccc1 (stereo not given in full) | 7.13
O=C(Nc1ccc2c(c1)CCN2C1CCN(Cc2cccc(C(F)(F)F)c2)C1)c1ccco1 (stereo not given) | -2.78
COC(=O)c1cccc(OCCNC2CCN(C[C@H](O)c3ccnc4ccc(OC)cc34)CC2)c1 | 0.73
O=C(CSc1nc2ccccc2c(=O)n1C1CC1)Nc1cc(C(F)(F)F)ccc1Cl | -0.03
N=C(N)NC(=O)Nc1cc(Br)c(Br)c(Br)c1 | 3.42
CCOc1cc(Cc2cnc(N)nc2N)cc(OCC)c1OCC | 4.33
CCCCCCCCOc1c(OCC)cc(Cc2cnc(N)nc2N)cc1OCC | 13.7
O=C(Nc1ccc(C(F)(F)F)cc1)c1ccc(S(=O)(=O)NCC2CCCN(CC3CCCCC3)C2)cc1 (stereo not given) | 2.94
CCc1nc2nc(C)cc(Nc3cc(C)cc(C)c3)n2n1 | 3.06
O=C(NC1CC1)c1ccc(N2CCC(Oc3ccc(F)cc3)CC2)nc1 | 2.46
CS(=O)(=O)Nc1ccc(-c2cnc3[nH]cc(-c4ccc(C(=O)O)cc4)c3c2)cc1 | 8.98
O=C(Nc1cccc(CN2CCCN(Cc3cccc(O)c3)CC2)c1)c1ccc(Cl)c(Cl)c1 | 13.9
CC1(C)NC(N)=NC(=N)N1OCc1cccc(Cl)c1Cl | 2.02
O=[N+]([O-])c1c(O)nc2c(c1O)CCC2 | 4.52
COc1ccc(N2CCN(CCCCNC(=O)c3ccc(NC(=O)c4ccc(Cl)cc4)cc3)CC2)c(C)c1 | 10.4
COc1ccc(CNCc2ccc(-c3ccc(-c4nc5cccc(C)c5[nH]4)s3)cc2)cc1 | 18.1
C=CC[C@H](C[C@H](O)[C@H](Cc1ccccc1)NC(=O)c1ccc(-c2cccnn2)cc1)C(=O)NC1CCCCC1 | -1.55

SMILES | inhibition [%]
CCN(CCNC(=O)Nc1cc(C(F)(F)F)cc(C(F)(F)F)c1)c1cccc(C)c1 | 5.44
CN(CCCCNC(=O)/C=C/c1ccccc1)C1CC2(CCN(C(=O)OC(C)(C)C)CC2)c2ccccc21 (stereo not given) | 3.4
CC(C)c1cccc(OCC2CCN(c3ccc(C(=O)Nc4ccccc4)cn3)CC2)c1 | 11.2
FC(F)(F)COc1c(CNCCCCCCNCc2ccc3ccccc3c2OCC(F)(F)F)ccc2ccccc12 | 87.7
CNc1cc(-c2ccc3ccnc(N)c3c2)nc(N)n1 | -1.76
COc1ccc2nccc([C@@H](O)CN3CCC(NC(=O)c4ccc5cc[nH]c5c4)CC3)c2c1 | 4.43
COc1cccc(CCc2cccc(CNC(C)=O)c2)c1 | 5.81
COc1c(CNCCCCCCNCc2c(OC)c(OC)c3ccccc3c2OC)c(OC)c2ccccc2c1OC | 67.6
CCCCCCn1c(Sc2ccc(C#N)c([N+](=O)[O-])c2)nnc1-c1ccccc1 | 8.64
COc1ccccc1C(=O)Nc1cccc(N2CCC(NCc3ccc(-n4cccn4)cc3)CC2)c1 | 9.93
CC(C)c1cc2c(ccc3nc(N)nc(N)c32)[nH]1 | 9.81
CN1CCN(S(=O)(=O)c2ccc3nccc(Nc4ccc(Oc5ccccc5)cc4)c3c2)CC1 | -3.11
COc1ccc(-c2ccc(NC(=O)c3ccc(C#N)cc3)cc2)cc1CN(C)CCO | 2.76
CN(C)Cc1ccc(-c2cc3c(-c4ccc(CN(C)C)cc4)ccnc3[nH]2)cc1 | 5.17
CCCC(=O)Nc1ccc(OCCCN(Cc2ccccc2C(F)(F)F)c2ccc(C#N)c(C(F)(F)F)c2)cc1 | 3.53
COc1ccc(NC(=O)NCC2CCCN(CCCCCNC(=O)/C=C/c3ccc(Cl)c(Cl)c3)C2)c(OC)c1 (stereo not given) | -0.03
CCc1cn2c3c(cc(C(=O)N[C@@H](Cc4ccccc4)[C@H](O)CNC4CCCC4)cc13)N(C)S(=O)(=O)CC2 | 8.55
O=C(NCCc1ccccc1F)c1cc(Br)cc(N2CCN(c3ccncc3)CC2)c1 | 0.33
CC1(C)N=C(N)N=C(N)N1OCCCOc1cccc(C(=O)O)c1 | 5.03
CC(C)(C)c1ccc(S(=O)(=O)Nc2cc(Cl)ccc2Cn2ccc(N3CCNCC3)nc2=O)cc1 | -1.22

Molecular target: Hexose transporter 1 (Plasmodium falciparum) (UniProt O97467)
Experiment: ST_JUDE_LEISH: Cytotoxicity at 2uM final concentration against transgenic Leishmania Mexicana promastigotes LmPfHT that are glucose transport deficient and complemented with the Plasmodium falciparum hexose transporter. Activity is measured by DNA content using SYBR green in vitro
Format: functional

SMILES | inhibition [%]
N#Cc1ccc(N2C[C@@H](OCc3ccccc3)C[C@H]2C(=O)NCCC(c2ccccc2)c2ccccc2)c2ccccc12 | 4.29
O=C(Nc1ccc(SC(F)(F)F)cc1)Nc1ccnc2ccccc12 | -0.22
CN(C)CCCOc1ccc(CN2CC[C@H](NC(=O)c3ccc(Cl)c(Cl)c3)C2)cc1Cl | 10.7
OC[C@H](Nc1nc(C(Oc2ccccc2)c2ccccc2)nc2[nH]ncc12)c1ccccc1 (stereo not given in full) | 4.93
O=C(Nc1ccc2c(c1)CCN2C1CCN(Cc2cccc(C(F)(F)F)c2)C1)c1ccco1 (stereo not given) | 0.28
COC(=O)c1cccc(OCCNC2CCN(C[C@H](O)c3ccnc4ccc(OC)cc34)CC2)c1 | -0.34
O=C(CSc1nc2ccccc2c(=O)n1C1CC1)Nc1cc(C(F)(F)F)ccc1Cl | -2.91
N=C(N)NC(=O)Nc1cc(Br)c(Br)c(Br)c1 | 3.17
CCOc1cc(Cc2cnc(N)nc2N)cc(OCC)c1OCC | 1.8
CCCCCCCCOc1c(OCC)cc(Cc2cnc(N)nc2N)cc1OCC | 7.75
O=C(Nc1ccc(C(F)(F)F)cc1)c1ccc(S(=O)(=O)NCC2CCCN(CC3CCCCC3)C2)cc1 (stereo not given) | 2.24
CCc1nc2nc(C)cc(Nc3cc(C)cc(C)c3)n2n1 | 2.04
O=C(NC1CC1)c1ccc(N2CCC(Oc3ccc(F)cc3)CC2)nc1 | 1.1
CS(=O)(=O)Nc1ccc(-c2cnc3[nH]cc(-c4ccc(C(=O)O)cc4)c3c2)cc1 | 9.93
O=C(Nc1cccc(CN2CCCN(Cc3cccc(O)c3)CC2)c1)c1ccc(Cl)c(Cl)c1 | 12.1
CC1(C)NC(N)=NC(=N)N1OCc1cccc(Cl)c1Cl | 3.75
O=[N+]([O-])c1c(O)nc2c(c1O)CCC2 | 4.36
COc1ccc(N2CCN(CCCCNC(=O)c3ccc(NC(=O)c4ccc(Cl)cc4)cc3)CC2)c(C)c1 | 8.02
COc1ccc(CNCc2ccc(-c3ccc(-c4nc5cccc(C)c5[nH]4)s3)cc2)cc1 | 13.2
C=CC[C@H](C[C@H](O)[C@H](Cc1ccccc1)NC(=O)c1ccc(-c2cccnn2)cc1)C(=O)NC1CCCCC1 | -0.85

SMILES | inhibition [%]
CCN(CCNC(=O)Nc1cc(C(F)(F)F)cc(C(F)(F)F)c1)c1cccc(C)c1 | 4.69
CN(CCCCNC(=O)/C=C/c1ccccc1)C1CC2(CCN(C(=O)OC(C)(C)C)CC2)c2ccccc21 (stereo not given) | 3.28
CC(C)c1cccc(OCC2CCN(c3ccc(C(=O)Nc4ccccc4)cn3)CC2)c1 | 10.6
FC(F)(F)COc1c(CNCCCCCCNCc2ccc3ccccc3c2OCC(F)(F)F)ccc2ccccc12 | 95.5
CNc1cc(-c2ccc3ccnc(N)c3c2)nc(N)n1 | 0.35
COc1ccc2nccc([C@@H](O)CN3CCC(NC(=O)c4ccc5cc[nH]c5c4)CC3)c2c1 | 4.82
COc1cccc(CCc2cccc(CNC(C)=O)c2)c1 | 4.65
COc1c(CNCCCCCCNCc2c(OC)c(OC)c3ccccc3c2OC)c(OC)c2ccccc2c1OC | 11.8
CCCCCCn1c(Sc2ccc(C#N)c([N+](=O)[O-])c2)nnc1-c1ccccc1 | 11.1
COc1ccccc1C(=O)Nc1cccc(N2CCC(NCc3ccc(-n4cccn4)cc3)CC2)c1 | 10.7
CC(C)c1cc2c(ccc3nc(N)nc(N)c32)[nH]1 | 31
CN1CCN(S(=O)(=O)c2ccc3nccc(Nc4ccc(Oc5ccccc5)cc4)c3c2)CC1 | -1.4
COc1ccc(-c2ccc(NC(=O)c3ccc(C#N)cc3)cc2)cc1CN(C)CCO | 0.56
CN(C)Cc1ccc(-c2cc3c(-c4ccc(CN(C)C)cc4)ccnc3[nH]2)cc1 | 12.8
CCCC(=O)Nc1ccc(OCCCN(Cc2ccccc2C(F)(F)F)c2ccc(C#N)c(C(F)(F)F)c2)cc1 | 4.53
COc1ccc(NC(=O)NCC2CCCN(CCCCCNC(=O)/C=C/c3ccc(Cl)c(Cl)c3)C2)c(OC)c1 (stereo not given) | 3.1
CCc1cn2c3c(cc(C(=O)N[C@@H](Cc4ccccc4)[C@H](O)CNC4CCCC4)cc13)N(C)S(=O)(=O)CC2 | 9.26
O=C(NCCc1ccccc1F)c1cc(Br)cc(N2CCN(c3ccncc3)CC2)c1 | 2.34
CC1(C)N=C(N)N=C(N)N1OCCCOc1cccc(C(=O)O)c1 | 5.61
CC(C)(C)c1ccc(S(=O)(=O)Nc2cc(Cl)ccc2Cn2ccc(N3CCNCC3)nc2=O)cc1 | -3.39
